Six1-Eya2 blk: qHTS Assay for Inhibitors of the Six1/Eya2 Interaction. Homeobox protein SIX1 (Homo sapiens) + Protein phosphatase EYA2 (Homo sapiens), …. AlphaScreen GST-Six1/His-Eya2 binding, biochemical; hits give low values. activity change, % (test concentration not listed). 360,000 tested, 0.56% active. AID 651725, 2012; in the data active = activity change below about -65%; inconclusive = mostly about -30% to -63%
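Homogeneous AlphaScreen proximity assay pairing GST-Six1 with His-tagged Eya2 (added as 5X mix: 250 nM and 500 nM) in 50 mM Tris pH 8.0, 300 mM NaCl, 1 mM TCEP. Glutathione donor and nickel acceptor beads; 1 h, 37 °C, dark.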
USP2a block: qHTS Assay for Inhibitors of Ubiquitin-specific Protease USP2a Using CHOP2 as the Reporter | Ubiquitin carboxyl-terminal hydrolase 2 (Homo sapiens), O75604 | USP2 core, Ub-CHOP2 coupled fluorogenic reporter, 485/531 | Potency, µM (top dose mostly 38.3 µM), for the others: at the top dose activity change, negative = inhibition, hits mostly inhibitors | 330,000 tested, 0.01% active;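 also: potency is read from the fitted curve at half-maximal effect; plate controls were DMSO wells for no effect and full inhibition by NEM control for full effect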
Target sequence (O75604 whole entry, looked up): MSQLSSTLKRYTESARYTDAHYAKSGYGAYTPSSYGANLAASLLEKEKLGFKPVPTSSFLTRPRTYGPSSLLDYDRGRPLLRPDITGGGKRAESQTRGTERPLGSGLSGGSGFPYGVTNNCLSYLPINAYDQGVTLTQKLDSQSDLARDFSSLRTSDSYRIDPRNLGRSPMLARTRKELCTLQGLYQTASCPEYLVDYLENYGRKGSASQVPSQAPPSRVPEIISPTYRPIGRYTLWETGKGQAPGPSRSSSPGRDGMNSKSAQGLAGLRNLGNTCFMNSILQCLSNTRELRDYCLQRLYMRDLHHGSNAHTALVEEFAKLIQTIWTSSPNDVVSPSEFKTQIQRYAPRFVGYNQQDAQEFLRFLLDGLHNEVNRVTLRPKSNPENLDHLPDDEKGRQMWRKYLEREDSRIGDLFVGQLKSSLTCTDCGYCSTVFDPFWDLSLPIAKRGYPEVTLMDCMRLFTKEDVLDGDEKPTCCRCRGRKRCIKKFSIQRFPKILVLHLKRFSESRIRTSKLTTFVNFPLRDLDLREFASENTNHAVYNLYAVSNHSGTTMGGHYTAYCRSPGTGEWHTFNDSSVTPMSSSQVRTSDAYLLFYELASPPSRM
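Deubiquitinase activity read as fluorescence (485/531 nm) after Ub-CHOP2 cleavage activates the enterokinase reporter on its substrate; USP2 core 10nM, Ub-CHOP2 and substrate 25nM each, 30min compound preincubation then 60min RT; data normalized to NEM, curves fitted.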
uPA generation: qHTS for Inhibitors of Cell Surface uPA Generation; AID 540303, 2011; 330,000 tested, 0.31% active; Potency, µM (titrated, usually from 38.3 µM), for inactives: at the highest dose activity change, negative = inhibition, hits mostly inhibitors; cell surface uPA generation assay, qHTS; active = well fitted inhibition curve with a large enough effect; inconclusive = small, poorly fitted or top-dose-only effect; inactive = no such curve, though single readings can be large or run the other way; tested in mouse RAW 264.7 cells; also: potency is read from the fitted curve at half-maximal effect; nearly all actives have a fitted effect of over 55% in size
CtBP-E1A blk: qHTS Assay for Inhibitors of the CtBP/E1A Interaction | 340,000 tested, 0.49% active | AlphaScreen GST-E1A/His-CtBP binding, 1536-well; hits give low values | CtBP / adenovirus E1A interaction (AlphaScreen) | activity change, % (no concentration beside the values); in the data active = activity change below about -65%; inconclusive = mostly about -30% to -63%
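GST-E1A and His-tagged CtBP (125 nM each as 5X stock) were preincubated with pin-transferred compound for 2 h at 37 °C in the dark, then glutathione donor and nickel acceptor beads were added for 1 h before AlphaScreen reading.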
Eya2 inh: qHTS Assay for Inhibitors of the Phosphatase Activity of Eya2; Protein phosphatase EYA2 (Homo sapiens), O00167; recombinant Eya2, OMFP fluorescence dephosphorylation (OMFP is methylfluorescein phosphate); Potency, µM (series often up to 76.9 µM), for the others: at the top dose activity, negative = inhibition, hits mostly inhibitors; 330,000 tested, 0.006% active; AID 488837, 2010; also: potency is read from the fitted curve at half-maximal effect
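Eya2 protein (added as 0.2 uM solution) was preincubated with compound for 10 min at ambient temperature in 50 mM HEPES pH 7.5, 50 mM NaCl, 5 uM MgCl2, 0.05% BSA, 1 mM DTT. OMFP (added at 50 uM) then reacted 10 min; fluorescence read at 485/525 nm.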
L3MBTL1 block: qHTS Assay for the Inhibitors of L3MBTL1; Potency, µM (series often up to 57.1 µM), for inactives: at the highest dose activity, negative = inhibition, hits mostly inhibitors; Lethal(3)malignant brain tumor-like protein 1 (Homo sapiens), Q9Y468; AlphaScreen L3MBTL1–H3K9me1 peptide binding; 230,000 tested, 0.66% active; also: potency is read from the fitted curve at half-maximal effect; nearly all actives have a fitted effect of over 60% in size
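AlphaScreen proximity signal between nickel-chelate acceptor and streptavidin donor beads (final 10 ug/mL) reports binding of 50 nM L3MBTL1 to 75 nM biotin-H3 K9me1 peptide; complex incubated with compounds 30 min at room temperature; cefsulodin titration as control.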
Numbers without * were called inactive; ? = inconclusive; / = no result shown. Sampled rows, rich in hits. Any-hit rate of the full collection: about 1.2%. Unless noted, calls follow the shape of the dose curve; as a rule, active = well fitted curve in the direction sought with a large enough effect; inconclusive = small, poorly fitted or top-dose-only effect, or another doubt; inactive = no such curve, though single readings can be large; an effect the other way counts as inactive or inconclusive. Unless noted, % is scaled to controls: 0 for no effect and ±100 for the full control effect.

SMILES	Six1-Eya2 blk	USP2a block	uPA generation	CtBP-E1A blk	Eya2 inh	L3MBTL1 block
O=C(/C=C/c1ccco1)Nc1cccc(C(=O)Nc2ccccc2C(=O)O)c1	?	2%	-6%	?	7%	14µM*
CN(C)c1ccc(N=Nc2ccccc2C(=O)OCC(=O)Nc2ccccc2C(F)(F)F)cc1	-71*	4%	-12%	-29	-2%	25µM*
O=C(CNC(=O)c1ccccc1O)N/N=C/c1cc(Br)ccc1OC(=O)/C=C/c1ccco1	-85*	-1%	-5%	-95*	7%	/
O=C(CN1CCc2ccccc2C1)Nc1ccc(OC(F)(F)F)cc1	27	-3%	-1%	1	-1%	/
COC(=O)COc1ccc(C(=O)Cn2c(NCCCO)nc3ccccc32)cc1	1	/	3%	-1	/	/
O=C(O)c1cc(S(=O)(=O)Nc2cccc(Oc3ccccc3)c2)ccc1Br	8	-3%	0%	-5	8%	/
CCc1ccc(CNc2ccc(O)cc2)cc1	-27	2%	-2%	?	8%	7.9µM*
Cc1ccc(SC2=C(N(C)C)C(=O)c3ccccc3C2=O)cc1	-84*	/	-9%	-86*	/	/
O=C(Nc1nc2ccccc2s1)NC1CCCCC1	1	-1%	7.9µM*	-3	-5%	-10%
CCCCn1c(Nc2ccccc2)nc2ccccc21	12	1%	-4%	-11	2%	/
O=C(Nc1ccncc1)C1CCN(S(=O)(=O)c2ccc(Cl)c(C(F)(F)F)c2)CC1	3	2%	11µM*	0	-6%	-2%
O=C(COC(=O)c1ccccc1C(=O)c1ccccc1)Nc1cccc([N+](=O)[O-])c1	0	3%	-13%	-12	-6%	-3%
CC(=C/c1ccccc1)/C=N/NC(=O)c1cccs1	-4	-1%	-11%	1	1%	-2%
O=C(NN1C(=O)CSC1=S)C(=O)NN1C(=O)CSC1=S	?	1%	2%	?	0%	0.79µM*
Cc1ccc(Nc2nnc(C3C(=O)N(C)C4(C)CC3c3cc(Br)ccc3O4)s2)cc1 (centres undefined)	-14	1%	-3%	-3	-3%	-7%
CCCC(=O)Nc1ccc2c(c1)nc(CN1CCN(C(=O)OCC)CC1)n2C	2	0%	-2%	-9	-6%	/
Cc1cccc(/C=N/Nc2ccc3ccccc3n2)c1	3	-8%	8.9µM*	/	-4%	3%
O=C(N/N=C/C(Cl)=C/c1ccccc1)c1ccc2c(c1)OCO2	-6	0%	6.3µM*	/	-11%	0%
CC(=O)c1c(COC(=O)c2cccc(C)c2)nc2ccccc2[n+]1[O-]	-4	-1%	-3%	/	-3%	-26%
Cc1ccc(C(=O)C(C)OC(=O)c2cc(=O)[nH]c3ccccc23)cc1 (centres undefined)	17	0%	-10%	0	8%	?
O=C(CN1C(=O)/C(=C/c2ccco2)SC1=S)Nc1ccc(O)c(C(=O)O)c1	-4	1%	2%	/	13%	/
COc1ccc(NC(=O)/C(C#N)=C/c2ccc(Br)o2)cc1	-9	0%	/	3	1%	32µM*
CC(C)Cn1c(N)c(C(=O)COC(=O)c2cc(-c3ccco3)nc3ccccc23)c(=O)n(C)c1=O	-9	-19%	-23%	-3	19%	8.9µM*
C=C(C)C(=O)Nc1ccc2c(c1)OCCOCCOCCO2	?	2%	2%	-24	-13%	3.5µM*
COC(C/C=C/C(=O)COCc1ccccc1)OC	0	-5%	7.1µM*	-1	-1%	/
SMILES	Six1-Eya2 blk	USP2a block	uPA generation	CtBP-E1A blk	Eya2 inh	L3MBTL1 block
CCCn1c(Nc2nc3ccccc3n2C)nc2ccccc21	-1	1%	-12%	-1	20%	18µM*
COc1ccccc1-c1nc(SCC(=O)Nc2ccccc2)n[nH]1	-1	1%	-26%	0	8%	/
Cc1nnc(-c2ccccc2)c(=O)n1/N=C/c1c(O)ccc2ccccc12	-94*	?	-6%	-1	?	?
CCOc1ccc(/C=N/Nc2nc(N3CCCC3)nc(N3CCCC3)n2)cc1OC	0	1%	0%	-1	11%	1%
CCCOc1ccc(Br)cc1CSC(=N)N	12	3%	5.6µM*	19	0%	18%
O=C(CN1CCCC1c1cccs1)Nc1cccc(S(=O)(=O)N2CCCC2)c1 (centres undefined)	-5	-1%	-4%	-2	?	-2%
O=C(CCl)Nc1ccc(N=Nc2ccccc2)cc1	-8	1%	14µM*	/	-19%	-19%
O=[N+]([O-])c1c(O)c(Cl)cc(Cl)c1Cl (tested in a mixture with another compound)	-3	/	1%	-9	/	/
O=C(Nc1cc(C(=O)Nc2ccccc2C(=O)O)cc(C(=O)Nc2ccccc2C(=O)O)c1)c1ccccc1	-69*	1%	11%	?	-7%	/
CCC(=O)NC(c1ccc(C)cc1)c1ccc2cccnc2c1O (centres undefined)	-89*	-4%	-14%	-90*	?	?
O=C1CC(N2CCN(c3ncccn3)CC2)C(=O)N1CCc1ccccc1 (centres undefined)	5	1%	-2%	/	7%	-9%
COc1cccc(/C=N/NC(=O)c2ccc(=O)n(C)c2)c1O	-88*	-1%	-3%	-87*	-1%	-6%
COCCn1c(C)nnc1SCC(=O)NNC(=O)c1ccc(Br)cc1	-1	-3%	2%	6	-3%	/
Brc1ccc(OCc2nc(-c3ccccn3)n[nH]2)cc1	-91*	-5%	-9%	-93*	13%	/
Cc1ccc(C(=O)OCC(=O)Nc2c(Cl)cc(S(N)(=O)=O)cc2Cl)o1	3	4%	10%	3	10%	-8%
CSc1nnc(-c2cc3c(-c4ccccc4)nn(C)c3s2)n1C	-74*	3%	-6%	-74*	7%	-15%
